Results filed as inconclusive are left out. A number with no mark means an inactive call. Active and inactive are the calls of the source. Calls come from the whole dose curve.
Assay: qHTS assay to identify small molecule agonists of the hypoxia (HIF-1) signaling pathway - cell viability counter screen (AID 1224844); note: nearly all actives have a fitted effect of over 50% in size
Conditions: HRE-bla ME-180 viability, CellTiter-Glo luminescence, 17 h; series mostly up to 76.8 µM
Excerpt: National Center for Advancing Translational Sciences [NCATS]
NIH Chemical Genomics Center [NCGC]
U.S. Environmental Protection Agency [EPA]
National Institutes of Environmental Health Sciences [NIEHS]
National Toxicology Program [NTP]
U.S. Food and Drug Administration [FDA]
Hypoxia-inducible factor-1 (HIF-1) is the major hypoxia-regulated transcription factor that controls cellular responses to low oxygen concentration. HIF-1 is composed of two subunits: hypoxia responsive HIF-1-alpha and constitutively expressed HIF-1-beta, which is also known as aryl hydrocarbon receptor nuclear translocator. During hypoxic conditions, HIF-1-alpha heterodimerizes with HIF-1-beta and translocates into the nucleus where the HIF-1 complex binds to the hypoxia-response element (HRE) and activates expression of target genes such as VEGF (vascular endothelial growth factor). The HIF-1 pathway is essential to normal growth and development, and is involved in the pathophysiology of cancer, inflammation, and ischemia.
Using a beta-lactamase reporter-gene under control of the hypoxia response element, a cell-based assay [CellSensor(TM) HRE-bla ME-180 from Life Technologies, Carlsbad, CA] was used to measure hypoxia-induced signaling. Tox21 10K library compounds were measured for their ability to induce the reporter gene activity. The cytotoxicity of the Tox21 compound library against HRE-bla ME-180 cell line was tested in parallel by measuring cell viability using CellTiter-Glo assay (Promega, Madison, WI) in the same assay wells.
Tox21 Assay Protocol Summary:
HRE-bla ME-180 cells were dispensed at 2,000 cells per well in 6 uL of assay medium containing 0.5% dialyzed FBS into black wall/clear-bottom 1536-well plates using a Multidrop Combi (Thermo Scientific, Waltham, MA) dispenser. After the assay plates were incubated at 37C and 5% CO2 for 5 hrs, 23 nL of compounds dissolved in DMSO, positive controls or DMSO only was transferred to each well of the assay plate using a Pintool station (Kalypsys, San Diego, CA). The assay plates were incubated at 37C and 5% CO2 for 17 hrs. One uL of LiveBLAzerTM B/G FRET substrate (CCF4-AM) (Life Technologies) was added to each well using a Flying Reagent Dispenser (FRD, Aurora Discovery, San Diego, CA). After 2 hr incubation at room temperature, fluorescence intensity (405 nm excitation, 460 nm and 530 nm emissions) was measured using an Envision plate reader (PerkinElmer, Shelton, CT). For cytotoxicity, 4 ul/well of CellTiter-Glo reagent was added into the assay plates using an FRD. After 30 min incubation at room temperature, the luminescence intensity was measured using a ViewLux plate reader (PerkinElmer).
With `OCC1CCC(CO)CC1` (stereo not given) the outcome was “inactive”.
In the case of `CC12CCC(C1)C(C)(C)C2O` (stereo not given), the outcome is reported as “inactive”.
In the case of `CC(C)OC(=O)CCC(=O)OC(C)C`, the outcome is reported as “inactive”.
For `C=CC/C=C/C`, the outcome was “inactive”.
With `CC(=O)Nc1ccc(OC(=O)c2ccccc2OC(C)=O)cc1` the outcome was “inactive”.
With `C=CCCCC` the outcome was “inactive”.
In the case of `CC(=O)c1cc(C)oc1C`, the outcome is reported as “inactive”.
With `CCCCCC(C)O` (stereo not given) the outcome was “inactive”.
In the case of `CC(=O)C1C(=O)C=C(C)OC1=O` (stereo not given), the outcome is reported as “inactive”.
For `CC(C)=CCC/C(C)=C/COC=O`, the outcome was “inactive”.
In the case of `CC(C)(CO)C(O)C(=O)NCCCO` (stereo not given), the outcome is reported as “inactive”.
In the case of `CC1(C)Oc2ccc(C#N)cc2[C@@H](N2CCCC2=O)[C@@H]1O`, the outcome is reported as “inactive”.
For `CO[Si](CCCn1c(=O)n(CCC[Si](OC)(OC)OC)c(=O)n(CCC[Si](OC)(OC)OC)c1=O)(OC)OC`, the outcome was “inactive”.
In the case of `c1ccc(B(c2ccccc2)c2ccccc2)cc1`, the outcome is reported as “inactive”.
For `O=C1c2ccccc2C(=O)c2cc(Cl)ccc21`, the activity change, negative = cytotoxicity was 10.7% [at 6.97 µM].
For `O=C(O)CCCCCC(=O)O`, the outcome was “inactive”.
With `CSc1cnccn1` the outcome was “inactive”.
With `CN(C)CCOC(=O)C(c1ccccc1)C1(O)CCCC1` (stereo not given) the outcome was “inactive”.
In the case of `N#Cc1ccccc1O`, the outcome is reported as “inactive”.
In the case of `OCC(O)CN1CCN(c2ccccc2)CC1` (stereo not given), the outcome is reported as “inactive”.
For `C=CCSSCCC`, the outcome was “inactive”.
For `O=C(O)c1cc2ccccc2nc1C(=O)O`, the outcome was “inactive”.
For `CCC/C=C(\C=O)CC`, the outcome was “inactive”.
For `CC(C)COC(=O)c1ccccc1`, the outcome was “inactive”.
With `C/C=C(\C)C(=O)OCCc1ccccc1` the outcome was “inactive”.
With `CC1=NN(c2ccc(S(=O)(=O)O)cc2)C(=O)C1` the outcome was “inactive”.
With `Cc1ncc([N+](=O)[O-])n1CC(C)O` (stereo not given) the outcome was “inactive”.
With `CC/C=C\CCOC(=O)c1ccccc1O` the outcome was “inactive”.
In the case of `CC(C)NC(=O)c1ccc(C=O)cc1`, the outcome is reported as “inactive”.
For `CCCCSCCCC`, the outcome was “inactive”.
For `CN1CCOC(c2ccccc2)c2ccccc2C1` (stereo not given), the outcome was “inactive”.
For `CCCC(CC)c1ccccc1` (stereo not given), the outcome was “inactive”.
With `O=Cc1ccccc1Cl` the outcome was “inactive”.
With `CCCCCCCCCOC(=O)c1ccccc1C(=O)OCCCCCCCCC` the outcome was “inactive”.
For `OC[C@H]1O[C@@H](O[C@@H]2[C@@H](CO)O[C@](O)(CO)[C@H]2O)[C@H](O)[C@@H](O)[C@H]1O`, the outcome was “inactive”.
In the case of `C=CCN1C[C@H](C(=O)N(CCCN(C)C)C(=O)NCC)C[C@@H]2c3cccc4[nH]cc(c34)C[C@H]21`, the outcome is reported as “inactive”.
For `CC1CCc2c(N3CCC(O)CC3)c(F)cc3c(=O)c(C(=O)O)cn1c23` (stereo not given), the outcome was “inactive”.
With `CC1=C(O)C(=O)C(C)O1` (stereo not given) the outcome was “inactive”.
In the case of `NCCOCCN`, the outcome is reported as “inactive”.
`CCn1cc(C(=O)O)c(=O)c2cnc(N3CCCC3)nc21` showed an activity change, negative = cytotoxicity of 0.904% [at 6.97 µM].
% is set by controls: 0 for no effect and ±100 for the full control effect.
